High-throughput results: PubChem, National Center for Advancing Translational Sciences (NCATS)
Rows were chosen to be rich in hits. Some 7.4% of all compounds tested hit in one or more screens of this group.
Rab9 prom act = qHTS Assay for Rab9 Promoter Activators; Potency, µM (top dose mostly 9.22 µM), inactives show top-dose activation, negative = inhibition, actives largely listed as activators; 2.8% of 320,000 active; Huh7 Rab9 promoter-luciferase reporter, luminescence, 24 h; also: % of control where 0% means no effect; nearly all actives have a fitted effect of over 60% in size
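Huh7 cells stably carrying Rab9 promoter–luciferase reporter, plated 1500 cells/well, compound added after 2 h and incubated 24 h at 37 °C; luciferase luminescence then read after 10 min with detection reagent.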
FLuc counter = qHTS profiling assay for firefly luciferase inhibitor/activator using purifed enzyme and Km concentrations of substrates (counterscreen for miR-21 project). purified FLuc, Km substrates, luminescence inhibition. Potency, µM (highest dose often 57.5 µM), without a hit: at the top dose activity change, negative = inhibition, usual class: inhibitors. 6.9% of 360,000 active. AID 588342, 2011;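 also: plate controls were vehicle for no effect and reference inhibitor for full effect; nearly all actives have a fitted effect of over 55% in size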
Target sequence (P08659 whole entry, looked up): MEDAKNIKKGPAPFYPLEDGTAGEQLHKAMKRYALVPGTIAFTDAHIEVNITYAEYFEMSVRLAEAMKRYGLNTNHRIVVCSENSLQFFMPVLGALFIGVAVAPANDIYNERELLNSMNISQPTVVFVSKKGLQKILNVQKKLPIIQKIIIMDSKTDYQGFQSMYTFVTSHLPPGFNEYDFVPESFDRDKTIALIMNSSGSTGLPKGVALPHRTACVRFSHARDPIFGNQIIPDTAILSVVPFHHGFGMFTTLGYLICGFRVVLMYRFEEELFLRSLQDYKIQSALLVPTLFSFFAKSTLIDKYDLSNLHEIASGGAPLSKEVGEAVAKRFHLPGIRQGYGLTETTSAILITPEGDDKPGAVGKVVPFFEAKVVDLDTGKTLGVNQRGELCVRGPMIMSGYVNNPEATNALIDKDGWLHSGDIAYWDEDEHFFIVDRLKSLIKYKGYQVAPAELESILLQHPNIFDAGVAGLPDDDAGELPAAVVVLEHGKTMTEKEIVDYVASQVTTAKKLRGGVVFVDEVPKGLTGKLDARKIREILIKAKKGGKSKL
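Biochemical qHTS of compounds, final roughly 60 µM downward over six points, against 10 nM purified firefly luciferase using Km concentrations of substrates (10 uM D-luciferin, 10 uM ATP) in Tris acetate pH 7.5 buffer; luminescence output.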
SMN2 splice up = qHTS Assay for Enhancers of SMN2 Splice Variant Expression; HEK293 SMN2-luciferase splicing reporter, luminescence, 30-36 h; Potency, µM (titrated, usually from 46.1 µM), without a hit: at the highest dose activity change, positive = activation, most hits filed as activators; 2.8% of 210,000 active; also: % of control where 0% means no effect; nearly all actives have a fitted effect of over 55% in size
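qHTS luciferase splicing reporter: luminescence rises when SMN2 exon 7 is included in transfected HEK293 cells. Compound exposure lasted 30-36 h at 37C, with 4.5 mM final sodium butyrate as control, followed by a ONE-Glo read.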
ELG1 genotoxic = qHTS screen for small molecules that induce genotoxicity in human embryonic kidney (HEK293T) cells expressing luciferase-tagged ELG1; HEK293T ELG1-luciferase reporter, luminescence, 16 h; Potency, µM (doses to about 46 µM), without a hit: at the top dose activity change, positive = activation, most hits filed as activators; 1.3% of 330,000 active; also: % of control where 0% means no effect; nearly all actives have a fitted effect of over 60% in size
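Genotoxicity was scored as increased ELG1-luciferase reporter signal, measured by ONE-Glo luminescence (30 min, room temperature). Compound or vehicle exposure of the HEK293T reporter cells lasted 16 hr at 37°C.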
p53 reactivator = qHTS assay for re-activators of p53 using a Luc reporter. Potency, µM (series often up to 92.2 µM), for the others: top-dose activity change, positive = activation, usual class: activators. H1299 p53-A138V BP100-luciferase reporter, luminescence, 24 h. AID 504706, 2011. 0.063% of 320,000 active; also: % of control where 0% means no effect; nearly all actives have a fitted effect of over 45% in size
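H1299 (p53-null), stable ts p53-A138V + BP100-Luc; 1000 cells/well, Opti-MEM/10% FBS; cpd 4 pt, 1:5; 24 h, 37 deg C, 5% CO2; detection reagent 10 min RT; luminescence.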
NPC1 promoter act = qHTS Assay for NPC1 Promoter Activators; Huh7 NPC1 promoter luciferase reporter, 24 h; Potency, µM (highest dose often 9.22 µM), for inactives: at the top dose activation, most hits filed as activators; 2.4% of 320,000 active; also: % of control where 0% means no effect; nearly all actives have a fitted effect of over 60% in size
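Huh7 reporter cells (NPC1 promoter driving luciferase) are dosed with compound for 24 h at 37 °C, 5% CO2; luciferase detection reagent is then added and luminescence measured after 10 min at ambient temperature.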
* hit, by the source's call; ? = inconclusive; / = not tested or not shown; ! = not active in a repeat; [ ] = another dose, or the depositor's remark. Calls follow the shape of the dose curve; as a rule, active = well fitted curve in the direction sought with a large enough effect; inconclusive = small, poorly fitted or top-dose-only effect, or another doubt; inactive = no such curve, though single readings can be large; an effect the other way counts as inactive or inconclusive. Potency is read from the fitted curve at half-maximal effect.

SMILES	Rab9 prom act	FLuc counter	SMN2 splice up	ELG1 genotoxic	p53 reactivator	NPC1 promoter act
CCCCCn1cnc2c(sc3nc4c(cc32)CSC(C)(C)C4)c1=O	3.2µM*	3.8µM*	19%	?	?	3.5µM*
Cc1nn(-c2nc3ccccc3[nH]2)c(=O)c2ccccc12	0.1µM*	0.076µM*	-98%	?	-9%	?
COc1ccc(S(=O)(=O)N(CC(=O)NCc2ccncc2)c2cc(C)cc(C)c2)cc1OC	7%	-1%	/	-7%	-3%	4%
O=C(NNc1c2ccccc2nc2ccccc12)c1ccc(O)cc1O	-3%	13µM*	-3%	-1%	3%	-1%
COc1cc(/C=C2/C(=N)N3OC(C)=CC3=NC2=O)ccc1OC(=O)c1ccco1	1%	4%	-1%	0%	3%	-4%
Cc1nc(-c2ccc(S(=O)(=O)NCc3ccc(N(C)C)cc3)cc2)co1	/	-11%	/	/	/	/
C/C(=N\Nc1ncnc2sc(C)c(C)c12)c1ccccn1	8%	5.4µM*	/	?	?	?
O=C(CC(c1ccco1)S(=O)(=O)c1ccccc1)c1ccc(F)cc1 (stereo not given)	-1%	19µM*	13%	1%	18%	0%
NC(=O)c1sc2nc(-c3ccco3)ccc2c1N	?	11µM*	?	?	?	?
Cc1ccc2c(=O)cc(C(=O)Nc3cccc(Cl)c3C)oc2c1C	/	-1%	25%	/	/	/
O=C(NC1=NCCS1)c1cccc(OC(F)F)c1	1.3µM*	12µM*	11µM*	5.8µM*	-1%	2.2µM*
CCCOc1cccc(C(=O)Nc2cccc3ncccc23)c1	7%	-12%	/	0%	-17%	4%
CCCNC(=O)C(Cc1ccc(I)cc1)NC(=O)C1CC1 (stereo not given)	-4%	5%	/	-4%	-10%	1%
O=C(Nc1cccc(-c2nnc(-c3ccccc3)o2)c1)C1CC1	0%[1.84 µM]	?	-9%	6%	-1%	19%
BrC(c1cccc2ccccc12)c1cccc2ccccc12	/	/	-8%[9.22 µM]	/	/	/
COC(=O)CSc1nc2cc(OC)ccc2cc1C#N	1.4µM*	9.5µM*	/	1.5µM*	/	1.4µM*
O=c1oc(-c2ccccc2[N+](=O)[O-])nc2ccccc12	-1%	4%	33%	-4%	4%	0%
Cc1ccnc(NC(=O)CSc2ccc3c(c2)OCCO3)c1	5%	?	/	18µM*	13%	18%
Cc1cccc(-c2noc(-c3ccccc3C(=O)NCC3CCCO3)n2)c1 (stereo not given)	15%	11µM*	11%	1%	24%	?
O=C(Nc1ccc(F)cc1Cl)c1cnc(N2CCOCC2)c2ccccc12	/	-9%	/	/	/	/
CCOc1ccc(-c2cn3c(n2)sc2cc(C(=O)NCCCN(CC)CC)ccc23)cc1	/	3%	/	/	/	/
CC(CN1CCCCC1)OC(=O)c1ccco1 (stereo not given)	3%	1%	/	-1%	-7%	0%
CCn1c(SCC(=O)N/N=C/C(C)=C/c2ccco2)nnc1-c1ccccc1	2%	15µM*	-11%	-2%	-9%	-2%
COc1ccc(OCC(=O)Nc2nnc(S(=O)(=O)N3CCCCCC3)s2)cc1	-1%	15µM*!	/	-1%	3%	2%
Cc1c(OC(C)C(=O)NCc2ccccn2)ccc2c3c(c(=O)oc12)CCCC3 (stereo not given)	1%	-3%	/	-22%	-8%	0%
SMILES	Rab9 prom act	FLuc counter	SMN2 splice up	ELG1 genotoxic	p53 reactivator	NPC1 promoter act
CCCCC(=O)Nc1cnc(NC(=O)c2cccs2)cc1C	2µM*	19µM*	/	?	/	3.2µM*
CCOc1ccccc1NC(=O)CCC(=O)Nc1ccccc1OCC	-1%	6%	5%	8%	-3%	9%
CCc1ccc(NC(=O)C2C3/C=C\CCCCC32)cc1 (stereo not given)	3.2µM*	?	11µM*	?	?	4.5µM*
COc1cc(C(=O)N/C(=C\c2cn(C)c3ccccc23)C(=O)NCCN2CCOCC2)cc(OC)c1OC	-4%	2%	/	1%	-2%	3%
CCOC(=O)c1c(C)nc(C)c(C(=O)OCC)c1-c1ccc(OC)cc1	-1%	2%	1%	-5%	-6%	2%
c1ccc(CN2CCN(C3=Nc4cccc5cccc3c45)CC2)cc1	14%	11µM*	9%	12%	23%	13%
COc1ccc(-c2noc(N3CCC(C(=O)NC(C)c4ccccc4)CC3)n2)cc1 (stereo not given)	-7%	-18%	/	-2%	8%	-7%
Cc1nn(-c2ccccc2)c(OC(=O)c2ccccc2)c1S(=O)(=O)c1ccccc1	/	?	2%	/	/	/
COC(=O)N1CCC2(CCN(Cc3cc(C(F)(F)F)cc(C(F)(F)F)c3)CC2)CC1	/	/	-13%	/	/	/
O=C(c1cccc(NS(=O)(=O)c2cccc(C(F)(F)F)c2)c1)N1CCOCC1	-1%	-1%	/	-1%	-13%	-1%
CCOc1ccc(NC(=O)Nc2ccc(NC(C)=O)cc2)cc1	0%	-2%	-15%	12%	3%	0%
CCN(CC)CCOC(=O)c1ccc(NC(=O)c2nn(-c3ccc(C)cc3)c(=O)c3c2c2ccccc2n3C)cc1	/	0%	-6%	/	/	/
Cc1ccc(NC(=S)NC(=O)/C=C/c2ccco2)c(O)c1	13%	?	14%	6%	6%	-3%
O=C(Nc1cccc(NC(=O)c2ccccc2)n1)c1ccccc1	0%	9.5µM*	/	0%	/	-1%
CCCc1cc(C(=O)NCCc2ccccc2)no1	2.2µM*	21µM*	13µM*	10µM*	?	2.2µM*
Cc1ccc(-n2cc(CNCCc3cscn3)c(-c3ccc(F)cc3)n2)cc1	8%	11µM*	/	0%	3%	-2%
O=C1C2[C@@H](c3ccccc3)N[C@@H](c3ccccc3)C1[C@H](c1ccccc1)N[C@H]2c1ccccc1	/	/	0%[9.22 µM]	/	/	/
Cc1cccc2cc(CN(CCCO)C(=O)Nc3cccc(Cl)c3)c(=O)[nH]c12	-9%	21µM*	-16%	-6%	-1%	-3%
Cc1ccc(N=Nc2ccc(N)cc2C)c(S(N)(=O)=O)c1	2.8µM*	11µM*	3%[9.22 µM]	?	?	?
CC(C)(C)c1ccc(OC(=O)c2ccc3nsnc3c2)cc1	-7%	7.6µM*	-37%	3%	1%	1%
